Assay outcomes: PubChem, The Scripps Research Institute Molecular Screening Center
PAFAH1B2 inh: blocks human PAF acetylhydrolase 1b catalytic subunit 2; inhibition, % at 3.39 µM; recombinant PAFAH1B2, FP-rhodamine activity probe, fluorescence polarization; actives 1.2% (n = 340,000); AID 492953;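 active means inhibition above the mean of all tested compounds plus 3 SD, cut at about 24% in these data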;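 further: 0% = enzyme with DMSO and 100% = wells lacking PAFAH1B2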
Fam108B inh: counter-screen for RBBP9 inhibitors: inhibitors of mouse Fam108B | actives 0.33% (n = 300,000) | AID 1947 | inhibition, % at 9.51 µM | recombinant Fam108B, FP-Rh probe fluorescence polarization;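 active means inhibition above the screen mean inhibition plus 3 SD, computed separately per campaign, cut at about 18% in these data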;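 further: inhibitors lower polarization as less probe binds the enzyme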
PME-1 inh: PME-1 (human) inhibition; Q9Y570; recombinant PME-1, FP-Rh probe fluorescence polarization; AID 2130; actives 0.53% (n = 320,000); inhibition, % at 5.9 µM;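 active means inhibition above the campaign mean of all compounds plus 3 SD, cut at about 26% in these data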;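 further: competitive labeling of PME-1 active site by serine hydrolase directed probe; 0% = PME-1 with DMSO and 100% = wells lacking PME-1 enzyme; inhibitors block probe labeling so polarization falls and inhibition rises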
Target sequence (Q9Y570 whole entry, looked up): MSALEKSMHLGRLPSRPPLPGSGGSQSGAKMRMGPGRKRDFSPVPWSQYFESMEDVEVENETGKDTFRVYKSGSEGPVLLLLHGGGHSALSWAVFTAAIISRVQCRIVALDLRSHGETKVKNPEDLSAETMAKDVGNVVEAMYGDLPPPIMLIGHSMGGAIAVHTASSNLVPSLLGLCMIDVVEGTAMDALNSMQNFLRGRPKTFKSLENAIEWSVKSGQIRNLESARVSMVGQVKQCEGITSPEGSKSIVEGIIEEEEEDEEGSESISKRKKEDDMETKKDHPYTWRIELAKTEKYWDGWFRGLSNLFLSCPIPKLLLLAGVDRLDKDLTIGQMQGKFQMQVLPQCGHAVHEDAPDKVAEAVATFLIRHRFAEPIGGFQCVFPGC
PAFAH1B3 FP inh: inhibitors of human PAFAH1B3. Q15102. recombinant PAFAH1B3, FP-rhodamine probe, fluorescence polarization. inhibition, % at 3.39 µM. actives 0.28% (n = 340,000);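 active means inhibition above the screen-wide average of all tested compounds plus 3 SD, cut at about 25% in these data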;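 further: 0% = enzyme with DMSO only and 100% = wells lacking PAFAH1B3 protein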
Target sequence (Q15102 whole entry, looked up): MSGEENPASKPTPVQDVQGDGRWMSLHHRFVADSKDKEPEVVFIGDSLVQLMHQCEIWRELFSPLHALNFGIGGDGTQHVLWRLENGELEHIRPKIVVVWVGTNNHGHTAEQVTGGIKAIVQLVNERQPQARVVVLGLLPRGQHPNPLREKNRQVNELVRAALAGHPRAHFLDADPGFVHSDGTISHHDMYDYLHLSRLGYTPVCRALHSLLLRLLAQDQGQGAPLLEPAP
PAFAH2 FP inh: PAFAH2 (human) inhibition | AID 492956 | actives 0.99% (n = 340,000) | Q99487 | recombinant PAFAH2, FP-rhodamine activity probe, fluorescence polarization | inhibition, % at 3.39 µM;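 active means inhibition above the mean over all tested compounds plus 3 SD, cut at about 30% in these data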;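 further: inhibitors block probe labeling of enzyme so polarization drops; 0% = enzyme with DMSO and 100% = wells lacking PAFAH2 protein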
pPAFAH inh: inhibitors of human plasma PAF acetylhydrolase (pPAFAH); AID 463082; Q13093; inhibition, % at 3.39 µM; recombinant pPAFAH, FP-rhodamine probe fluorescence polarization; actives 1.5% (n = 330,000);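 active means inhibition above the mean inhibition across the screen plus 3 SD, cut at about 25% in these data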;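 further: inhibitors block binding of the rhodamine activity-based probe so polarization drops; 0% = enzyme with DMSO and 100% = wells lacking pPAFAH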
PAFAH2 FP conf: PAFAH2 (human) inhibition, confirmed | shares compounds with PAFAH2 FP inh | recombinant PAFAH2, FP-rhodamine activity probe, fluorescence polarization | inhibition, % at 3.39 µM | actives 65% (n = 2,300) | AID 493030;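 active means mean inhibition over three repeats above a set limit taken from the earlier primary screen, cut at about 30% in these data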;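 further: inhibitor blocks binding of rhodamine activity probe so polarization falls; 0% = enzyme with DMSO and 100% = wells lacking PAFAH2 protein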
* marks the source's active call; other numbers are inactive results; . = not tested or not shown. Compounds with a hit are over-represented: about 2.8% of the library has one in this group of screens.

SMILES	PAFAH1B2 inh	Fam108B inh	PME-1 inh	PAFAH1B3 FP inh	PAFAH2 FP inh	pPAFAH inh	PAFAH2 FP conf
COc1ccc(N2C(=NC(=O)c3ccccc3)SC3CS(=O)(=O)CC32)cc1 (centres undefined)	5	-1	-1	3	7	3	.
COc1ccc2oc(C(=O)OCC(=O)Nc3ccc(NC(C)=O)cc3)c(C)c2c1	-13	-26	-49	-30	-37	-11	.
C=C1CCN([C@@H](Cc2ccccc2)C(=O)NCCCc2ccccc2)S(=O)(=O)c2ccccc21	0	-4	-3	5	-6	9	.
CCc1cc(C(=O)NCC(c2cccs2)N2CCOCC2)sc1C (centres undefined)	0	1	3	4	4	5	.
NC(=O)COC(=O)c1ccccc1SCC(=O)NC1CCCCCC1	-2	1	-4	1	61*	4	49*
Cc1c(C(=O)NNC(=O)c2cccnc2)cccc1[N+](=O)[O-]	3	.	.	5	-5	-4	.
Cn1c(C(=O)OCC(=O)NCc2ccco2)cc2sccc21	-5	-1	11	19	45*	14	22
CCCCNC(=O)c1ccccc1SCC(=O)NC1CCCCCCC1	5	.	3	5	36*	0	28
O=C(COC(=O)c1cccs1)NCc1ccccc1	2	2	-1	10	47*	6	34*
O=C(Nc1nc(-c2ccccc2)cs1)NC1CCCCC1	6	0	3	4	30*	0	1
O=C(C[C@H]1C/C=C\CC[C@H](Cc2ccc(F)cc2)C(=O)OC[C@H]2CCCN2C1=O)N[C@H](CO)Cc1ccccc1	7	.	.	6	8	9	.
COc1ccc(NC2CC(=O)N(c3cccc(C)c3)C2=O)cc1 (centres undefined)	1	-2	-5	5	47*	4	-2
CC(C)=CC(=O)OCC(=O)Nc1cc(C)ccc1C	4	0	7	8	30*	4	18
O=C(CSc1nc2ccccc2[nH]1)Nc1ccc(N2CCOCC2)cc1	8	3	-1	8	-1	5	.
COc1ccc(-c2ccccc2[C@H]2[C@@H]3C=CC[C@@H](C)[C@@H]3C(=O)N2Cc2ccccc2)cc1	1	.	.	3	-2	10	.
CCOc1ccc(CNC(=O)CCCn2nc(C)c3c(C)n(-c4ccc(C)cc4)nc3c2=O)cc1	7	3	5	0	-1	5	.
COc1cccc(CCN2C(=O)C(=O)N([C@@H](CNCc3ccccc3)Cc3ccccc3F)C[C@@H]2C(C)(C)C)c1	.	2	19	.	.	4	.
COc1cccc(/C=C/C(=O)OCC(=O)Nc2ccc(Cl)c(S(=O)(=O)N(C)C)c2)c1	-2	-37	-31	-1	68*	2	69*
Cc1ccc(F)cc1NC(=O)COC(=O)c1ccc2ncsc2c1	-8	.	-2	8	49*	-3	54*
CCCc1cc(=O)n2[nH]c(C)c(-c3ccccc3)c2n1	0	2	-6	8	-2	2	.
COc1cc(/C=C/C(=O)OCC(=O)Nc2ccc([N+](=O)[O-])cc2)ccc1O	1	4	3	5	78*	6	81*
CCN(CC)S(=O)(=O)c1ccc(/C=C/C(=O)OCC(=O)NNC(=O)c2ccc(OC)cc2)cc1	2	.	-6	9	43*	21	28
Cc1cccc(C)c1NC(=O)COC(=O)/C=C/c1ccc(S(=O)(=O)N2CCOCC2)cc1	8	.	.	8	45*	1	29
O=C(CSc1nnc(NC(=O)C2CC2)s1)NCc1ccc(F)cc1	3	4	4	0	-1	5	.
O=C1NC(=Nc2ccccc2)S/C1=C\c1cccnc1	5	1	-3	9	10	7	.
SMILES	PAFAH1B2 inh	Fam108B inh	PME-1 inh	PAFAH1B3 FP inh	PAFAH2 FP inh	pPAFAH inh	PAFAH2 FP conf
CN(C)S(=O)(=O)n1cnc([C@@H]2[C@H]3C(=O)OC[C@@H]3C[C@@]23N=CN(Cc2ccccc2)C3=O)c1	7	.	0	8	40*	2	34*
O=C(Nc1ccc2c(c1)CCC2)C1CCN(c2c3c(nc4ncnn24)CCC3)CC1	5	-1	-2	-3	-4	16	.
O=C(COC(=O)/C=C/c1ccc(S(=O)(=O)N2CCOCC2)cc1)NCc1ccc(F)cc1	2	1	4	21	39*	9	34*
Cc1cccc(NC(=S)NNc2cccc(Cl)c2)c1	1	0	2	-8	3	-2	.
Cc1cccc(NC(=O)COC(=O)c2ccccc2SCC(=O)N2CCCC2)c1	1	-2	-2	-2	88*	5	74*
O=c1oc(-c2cccs2)nc2sc3c(c12)CCCC3	-1	0	1	11	42*	6	38*
COC(=O)c1c(NC(=S)NNC(=O)c2ccc(Cl)s2)sc(C(=O)N(C)C)c1C	3	3	7	5	50*	10	41*
O=c1oc(/C=C/c2ccco2)nc2sc3c(c12)CCC3	0	0	6	-3	55*	7	26
O=C(NC12CC3CC(CC(C3)C1)C2)c1cncc(O)c1	22	1	-1	18	38*	3	20
COCCN(CC1CCCN(C2Cc3ccccc3C2)C1)C(=O)CSC (centres undefined)	2	-3	-3	1	37*	-2	23
Cc1nc(NC(=O)CN2CCN(c3cccc(Cl)c3)CC2)sc1C(=O)N(C)C	-5	0	-1	1	2	6	.
C/C=C/C(=O)OCC(=O)Nc1ccccc1Br	-4	4	1	20	33*	3	20
O=C(COC(=O)c1ccc2c(c1)OCO2)Nc1ccccc1F	2	.	-4	7	54*	6	49*
O=C1c2ccccc2CSc2c(O)cccc21	.	4	-5	.	.	2	.
O=C(O)/C=C\C(=O)Nc1ccc(F)c(F)c1F	3	2	-4	4	-4	-3	.
Cc1ccccc1-n1cc(-c2ccc(Br)cc2)nc1SCC(N)=O	.	5	4	.	.	10	.
CC(CCc1ccccc1)NC(=O)COC(=O)c1ccc(NC(=O)CC#N)cc1 (centres undefined)	3	-4	-27	-1	54*	-17	51*
COc1ccc(-c2cc(C)no2)cc1S(=O)(=O)N1CCN(C(=O)c2ccco2)CC1	4	-1	-2	4	-2	2	.
COCCn1cnnc1SCC(=O)Nc1cc(OC)c([N+](=O)[O-])cc1C	4	3	-3	1	6	8	.
CCOc1cc(/C=C/C(=O)O)ccc1OCCO	1	1	-3	-1	2	3	.
